According to PubChem BioAssay (NCATS):
Inconclusive results are not listed. Unmarked numbers belong to inactive results. Activity calls are given as the source filed them. The call rests on the fitted dose curve; in most records, active means well fitted inhibition curve with a large enough effect; inconclusive means small, poorly fitted or top-dose-only effect, or effect the other way; inactive means no such curve, though single readings can be large or run the other way.

Experiment: High Content Imaging Cell-Based qHTS for Inhibitors of the mTORC1 Signaling Pathway in MEF Cells (AID 2667);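 on activity change, negative = inhibition: Tsc2-/- p53-/- MEFs stably re-expressing wild-type Tsc2 exposed 24 h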
Conditions: series mostly up to 38.3 µM; activity change, negative = inhibition: at the top concentration
Text: NIH Molecular Libraries Probe Production Centers Network [MLPCN]
NIH Chemical Genomics Center [NCGC]
Assay Submitter (PI): Blenis, John; Hoffman, Greg; Harvard University
NCGC Assay Overview: The mammalian target of rapamycin (mTOR) is an intracellular serine/threonine kinase Aberrant regulation of mTOR signaling plays a causative role in a number of human diseases, including cancer, benign tumors such as lymphangioleiomyomatosis (LAM) and Tuberous Sclerosis Complex (TSC), and metabolic diseases such as diabetes and obesity. This project aims to identify inhibitors of ribosomal protein S6 (rpS6) phosphorylation. The phosphorylation of rpS6 is a key event downstream of mTOR activation. The assay uses a phospho-specific antibody of phospho-rpS6 to detect inhibitors of mTOR activation. Mutations in the Tsc1 and Tsc2 genes are the underlying genetic lesions responsible for TSC, causing constitutive activation of the mTORC1 pathway and leading to profound effects on cell metabolism. Aberrant metabolism in cancer has recently received significant attention as a target to develop therapeutic agents in the treatment of cancer.1 As Tsc2-/- cells have lost the ability to respond to energy and growth factor deprivation, these cells are unable to properly down regulate cellular biosynthetic processes in response to metabolic stress, and are thus extremely sensitive to glucose deprivation-induced death.2 A central goal of this project is to explore the unique cell survival and metabolic properties of cells with Tsc1 or Tsc2 by screening for compounds that selectively target the Tsc2-/- MEFs by screening both Tsc2-/- and WT MEF cell lines. We hope to better understand these aspects of TSC physiology in order to exploit them for therapeutic benefit.
NCGC IN Cell Assay Protocol:
For quantitative high throughput analysis of mTORC1 signaling, we developed a cell-based assay for immuno-fluorescence based detection of rpS6 phosphorylation on the Acumen Explorer that will be used a platform for the primary small molecule screen. Mouse embryonic fibroblasts (MEFs) are cultured in 1536-well plates using DMEM + 10% FBS. Twenty-four hrs after plating, test compounds (solubilized in DMSO) are delivered and incubated with the cells for 24 hrs at 37 degree Celsius. Following the incubation, media with compound is aspirated and the cells are fixed in 4% paraformaldehyde (PFA) containing PBS + 0.2% TX-100. Next, PFA is aspirated, cells are washed two times with PBS plus 0.2% TX-100 and the cells are blocked for 1 hr at room temperature (blocking buffer: LiCOR Blocking Buffer plus 0.2% TX-100). This is followed by aspiration and staining with Alexa-488 conjugated-phospho-rpS6 Ser235/236 antibody for 2 hours at room temperature (Cell Signaling Technology # 4803, 1:50 dilution in blocking buffer). Cells are washed two times with PBS plus 0.2% TX-100, and stained with 10 uM propidium iodide (PI) for 20-25 minutes for cell number measurement (1:500 dilution of Hoescht staining is also added for IN Cell imaging). Active wells which are selected (based on Acumen results) are imaged on the IN Cell 1000 (GE Healthcare) using the D360/40X and HQ480/40X excitation filters for the Hoechst and Alexa-488 cytoplasmic stains, respectively. The fluorescence emission filters used were HQ460/40M and HQ535/50M for the Hoechst and Alexa-488 cytoplasmic stains, respectively. The normalized phospho-S6 staining is calculated as the ratio of […] for the single concentration rapamycin control ([…] nM) and DMSO columns. […] Inhibition of the pathway is defined based on the normalized phospho-S6 intensity in rapamycin treated cells. Each treatment is reported as the % positive cells in the well, where thresholds are defined by selecting wells with the highest and lowest signal and differentiating between the % non-active and % active populations. […]
Potency means the concentration at half of the fitted maximal effect.

**Q.** With `CCc1ccc2c(-c3cccc(Cl)c3)nc(=O)n(CC)c2n1` as the compound, how does the “activity change, negative = inhibition” value read?
**A.** -100%

**Q.** Which “activity change, negative = inhibition” value does the source give for `CCCCC[C@H](CC(=O)NO)C(=O)N[C@H](C(=O)N1CCC[C@H]1CO)C(C)C` here?
**A.** -100%

**Q.** Which “activity change, negative = inhibition” value does the source give for `COc1cccc(OC)c1OCCNCC1CSc2ccccc2O1` (stereo not given) here?
**A.** -100%

**Q.** Which “activity change, negative = inhibition” value does the source give for `CCC1(O)CC2CN(CCc3c([nH]c4ccccc34)[C@@](C(=O)OC)(c3cc4c(cc3OC)N(C=O)C3[C@]45CCN4CC=C[C@@](CC)([C@@H](OC(C)=O)[C@]3(O)C(=O)OC)[C@H]45)C2)C1` (stereo not given in full) here?
**A.** -100%

**Q.** Which “activity change, negative = inhibition” value does the source give for `O=C(O)c1cccnc1C(=O)O` here?
**A.** -100%

**Q.** For `N#Cc1cc([N+](=O)[O-])c2sc(C(N)=O)[n+]([O-])c2c1`, which “activity change, negative = inhibition” value is on record?
**A.** -100%

**Q.** Which “activity change, negative = inhibition” value does the source give for `[Li+]` here?
**A.** -100%

**Q.** Which “activity change, negative = inhibition” value does the source give for `O=C1C2C=CC=CC2=NC(=S)N1CCN1CCC(=C(c2ccc(F)cc2)c2ccc(F)cc2)CC1` (stereo not given) here?
**A.** -100%

**Q.** For `Nc1ccc(-c2nc3ccc(-c4nc5ccc(N)cc5[nH]4)cc3[nH]2)cc1`, which “activity change, negative = inhibition” value is on record?
**A.** -100%

**Q.** For `O=c1[nH]c(=S)[nH]c(-c2ccccc2)c1Cc1c(O)ccc2ccccc12`, which “activity change, negative = inhibition” value is on record?
**A.** -100%

**Q.** For `CC[N+](CC)(CC)CC(=O)Nc1c(C)cccc1C`, which “activity change, negative = inhibition” value is on record?
**A.** -100%

**Q.** Which “activity change, negative = inhibition” value does the source give for `[N-]=[N+]=Nc1ccc(C(=O)CSC[C@H](NC(=O)CC[C@H](N)C(=O)O)C(=O)NCC(=O)O)cc1` here?
**A.** -100%

**Q.** Which “activity change, negative = inhibition” value does the source give for `Nc1ncnc2c1nc(Br)n2C1OC2COP(=O)(O)O[C@@H]2C1O` (stereo not given in full) here?
**A.** -100%

**Q.** With `COc1ccc(CCN(C)CCc2ccc(OC)c(OC)c2)cc1OC` as the compound, how does the “activity change, negative = inhibition” value read?
**A.** -100%

**Q.** For `NCCC1CCCC(CCN)N1` (stereo not given), which “activity change, negative = inhibition” value is on record?
**A.** -100%

**Q.** Which “activity change, negative = inhibition” value does the source give for `CN(C)C(=O)/N=N/C(=O)N(C)C` here?
**A.** -100%

**Q.** Which “activity change, negative = inhibition” value does the source give for `CCn1c(=O)[nH]c2cc(Cl)c(Cl)cc21` here?
**A.** -100%

**Q.** Which “activity change, negative = inhibition” value does the source give for `O=C(O)Cc1c[nH]c2ccc(O)cc12` here?
**A.** -100%

**Q.** With `O=C(O)/C=C/c1cnc[nH]1` as the compound, how does the “activity change, negative = inhibition” value read?
**A.** -100%

**Q.** For `CC(N)(Cc1ccc(O)cc1)C(=O)O` (stereo not given), which “activity change, negative = inhibition” value is on record?
**A.** -100%

**Q.** For `Nc1nc2c(cnn2CCc2ccccc2)c2nc(-c3ccco3)nn12`, which “activity change, negative = inhibition” value is on record?
**A.** -100%

**Q.** For `N[C@H](C(=O)O)[C@H]1C[C@@H]1C(=O)O`, which “activity change, negative = inhibition” value is on record?
**A.** -100%

**Q.** For `O=C1NC(=O)c2cc(Nc3ccccc3)c(Nc3ccccc3)cc21`, which “activity change, negative = inhibition” value is on record?
**A.** -100%

**Q.** With `COc1ccc(NC(=O)c2ccc(-c3ccc(-c4noc(C)n4)cc3C)cc2)cc1N1CCN(C)CC1` as the compound, how does the Potency read?
**A.** 5.85 µM (active)

**Q.** With `NCCCCN=C(N)N` as the compound, how does the “activity change, negative = inhibition” value read?
**A.** -100%

**Q.** Which “activity change, negative = inhibition” value does the source give for `O=C1Cc2c([nH]c3ccc(Br)cc23)-c2ccccc2N1` here?
**A.** -100%

**Q.** With `Nc1ccc(N2C(=O)c3ccccc3C2=O)c(Cl)c1` as the compound, how does the “activity change, negative = inhibition” value read?
**A.** -100%

**Q.** Which “activity change, negative = inhibition” value does the source give for `O=[N+]([O-])c1cccc2c(Br)[nH]nc12` here?
**A.** -100%

**Q.** For `C=CCn1c(=O)c2c(nc(-c3ccc(S(=O)(=O)O)cc3)n2C)n(C)c1=O`, which “activity change, negative = inhibition” value is on record?
**A.** -100%

**Q.** For `CCCN(CCc1ccccc1)C1CCc2c(O)cccc2C1` (stereo not given), which “activity change, negative = inhibition” value is on record?
**A.** -100%

**Q.** For `O=c1[nH]c2ccccc2c2ccccc12`, which “activity change, negative = inhibition” value is on record?
**A.** -100%

**Q.** Which “activity change, negative = inhibition” value does the source give for `NC1(C(=O)O)CCc2cc(C(=O)O)ccc21` (stereo not given) here?
**A.** -100%

**Q.** Which “activity change, negative = inhibition” value does the source give for `CCCCCCCCCCCCCCCCCCOC[C@H](COP(=O)([O-])OCC[N+](C)(C)C)OC` here?
**A.** -100%

**Q.** For `Cc1cccc(C(=O)NCN2CCN(c3ccccc3C#N)CC2)c1`, which “activity change, negative = inhibition” value is on record?
**A.** -100%

**Q.** For `Cc1cc2c(cc1Cl)N(C(=O)Nc1ccnc3ccccc13)CC2`, which “activity change, negative = inhibition” value is on record?
**A.** -100%

**Q.** With `N=S(=O)(O)Cc1noc2ccccc12` as the compound, how does the “activity change, negative = inhibition” value read?
**A.** -100%

**Q.** For `CN1CCCC1CCOC(C)(c1ccccc1)c1ccc(Cl)cc1` (stereo not given), which Potency is on record?
**A.** 14.7 µM (active)

**Q.** Which Potency does the source give for `O=C(N[C@@H](Cc1ccccc1)C(=O)CCl)OCc1ccccc1` here?
**A.** 5.21 µM (active)

**Q.** For `C[C@@]1(C2CCCC2)Cc2cc(OCC(=O)O)c(Cl)c(Cl)c2C1=O`, which “activity change, negative = inhibition” value is on record?
**A.** -100%

**Q.** Which “activity change, negative = inhibition” value does the source give for `O=C(O)c1cc(=O)cc(C(=O)O)[nH]1` here?
**A.** -100%
